Measurements taken from PubChem BioAssay AID1159580 (chemical genetic matrix, 2015).
In all, about 5,500 compounds went through this assay and about 2,000 (36%) were called active. Inconclusive results (about 18%) are left out. Rule as the data show it: active = normalized growth mostly below about 0.91 (no sharp cut-off); inconclusive = no clear call, values can overlap the other calls; inactive = mostly above about 0.92. This is one part of the list.

Experiment: chemical genetic growth profiling, strain panel (AID 1159580);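 also: tested at 20 µM; growth read once vehicle control cultures reached saturation at 30 °C; 1 = growth at the plate median or of vehicle wells; lower values mean less growth of the strain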
Conditions: growth OD
[1] = S. cerevisiae deletion strains, locus YAL013W, strain DEP1, stronger effect = lower value
[2] = S. cerevisiae deletion strains, locus YBR229C, strain ROT2, stronger effect = lower value
[3] = S. cerevisiae deletion strains, locus YDL101C, strain DUN1, stronger effect = lower value
[4] = S. cerevisiae deletion strains, locus YDL134C, strain PPH21, stronger effect = lower value
[5] = S. cerevisiae deletion strains, locus YDR150W, strain NUM1, stronger effect = lower value
[6] = S. cerevisiae deletion strains, locus YEL061C, strain CIN8, stronger effect = lower value
[7] = S. cerevisiae deletion strains, locus YGR078C, strain PAC10, stronger effect = lower value
[8] = S. cerevisiae deletion strains, locus YHR030C, strain SLT2, stronger effect = lower value
[9] = S. cerevisiae deletion strains, locus YHR087W, strain rtc3, stronger effect = lower value
[10] = S. cerevisiae deletion strains, locus YJR043C, strain POL32, stronger effect = lower value
[11] = S. cerevisiae deletion strains, locus YJR075W, strain HOC1, stronger effect = lower value
[12] = S. cerevisiae deletion strains, locus YKL190W, strain CNB1, stronger effect = lower value
[13] = S. cerevisiae deletion strains, locus YLR039C, strain RIC1, stronger effect = lower value
[14] = S. cerevisiae deletion strains, locus YLR058C, strain SHM2 (second series), stronger effect = lower value
[15] = S. cerevisiae deletion strains, locus YLR085C, strain ARP6, stronger effect = lower value
[16] = S. cerevisiae deletion strains, locus YLR262C, strain YPT6, stronger effect = lower value
[17] = S. cerevisiae deletion strains, locus YML094W, strain GIM5, stronger effect = lower value
[18] = S. cerevisiae deletion strains, locus YMR219W, strain ESC1, stronger effect = lower value
[19] = S. cerevisiae deletion strains, locus YMR307W, strain GAS1, stronger effect = lower value
[20] = S. cerevisiae deletion strains, locus YNL153C, strain GIM3, stronger effect = lower value
[21] = S. cerevisiae deletion strains, locus YNL298W, strain CLA4 (second series), stronger effect = lower value
[22] = S. cerevisiae deletion strains, locus YNL322C, strain KRE1, stronger effect = lower value
[23] = S. cerevisiae deletion strains, locus YNR030W, strain Alg12, stronger effect = lower value
[24] = S. cerevisiae deletion strains, locus YPL055C, strain LGE1, stronger effect = lower value
[25] = S. cerevisiae deletion strains, locus YPR135W, strain CTF4, stronger effect = lower value

Measured: normalized growth

CC(C)(C)C1=NN(c2ccccc2)C(=O)C1
active: [13] 0.666 | [15] 0.637 | [16] 0.707 | S. cerevisiae strains, strain wild type, stronger effect = lower value 0.884
inactive: [1] 0.973 | [2] 0.959 | S. cerevisiae deletion strains, locus YCL061C, strain MRC1, stronger effect = lower value 0.966 | [3] 0.983 | [4] 0.975 | [5] 0.952 | [6] 0.994 | [7] 0.956 | [8] 0.863 | [9] 1 | [10] 1.01 | [11] 0.939 | [12] 0.956 | [14] 0.972 | [17] 0.984 | [18] 0.966 | [19] 0.803 | [20] 0.981 | [21] 0.929 | [22] 0.981 | [23] 0.888 | S. cerevisiae deletion strains, locus YOL006C, strain TOP1, stronger effect = lower value 0.808 | [24] 1.03 | S. cerevisiae deletion strains, locus YPL241C, strain CIN2, stronger effect = lower value 0.89 | [25] 0.656

CC1=NN(c2cccc(S(N)(=O)=O)c2)C(=O)C1
inactive: [1] 1.01 | [2] 1 | [3] 1.03 | [4] 0.978 | [5] 0.985 | [6] 1 | [7] 1 | [8] 1.04 | [9] 1.01 | [10] 0.999 | [11] 1.03 | [12] 0.985 | [13] 0.975 | [14] 0.998 | [15] 1.04 | [16] 0.952 | [17] 1.12 | [18] 1.01 | S. cerevisiae deletion strains, locus YMR263W, strain SAP30, stronger effect = lower value 0.994 | [19] 1.04 | S. cerevisiae deletion strains, locus YNL128W, strain TEP1, stronger effect = lower value 0.977 | [20] 1.01 | [21] 1.01 | [22] 1.01 | [23] 0.999 | [24] 1.03 | [25] 1.08
